# JMJD2A Tudor – qHTS Assay for Inhibitors of JMJD2A-Tudor Domain; Lysine-specific demethylase 4A (Homo sapiens), O75164; AlphaScreen JMJD2A-Tudor / H3K4me3 peptide binding; Potency, µM (highest dose often 114 µM), for the others: at the highest dose activity change, negative = inhibition, actives largely listed as inhibitors; actives 4.4% (n = 390,000); AID 504339, 2011; note: % is set by controls: 0 for no effect and ±100 for the full control effect; nearly all actives have a fitted effect of over 50% in size
# PLK1 PBD inh – qHTS for Inhibitors of PLK1-PDB (polo-like kinase 1 - polo-box domain): Primary Screen; AID 720504, 2013; actives 2.8% (n = 360,000); Serine/threonine-protein kinase PLK1 (Homo sapiens), P53350; Potency, µM, for the others: max response, negative = inhibition, usual class: inhibitors; Plk1 PBD binding of FITC phosphopeptide, fluorescence polarization; note: series mostly up to about 57 µM; % is set by controls: 0 for no effect and ±100 for the full control effect; nearly all actives have a fitted effect of over 65% in size
# HP1b binding inh – HTS for Inhibitors of HP1-beta Chromodomain Interactions with Methylated Histone Tails | Chromobox protein homolog 1 (Homo sapiens), P83916 | actives 0.56% (n = 390,000) | AlphaScreen HP1-beta / biotin-H3K9me3 peptide binding | Potency, µM (highest dose often 114 µM), for inactives: at the highest dose activity change, negative = inhibition, most hits filed as inhibitors; note: nearly all actives have a fitted effect of over 70% in size
#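 HP1-beta protein (50 nM final) preincubated 30 min at room temperature with biotinylated H3(1-18)K9me3 peptide (50 nM) in PBS pH 7.4, 0.01% Tween-20, then compound added for 30 min. AlphaScreen streptavidin donor/nickel chelate acceptor beads (10 ug/mL final), 30 min dark, luminescence read.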
# BAZ2B inh – qHTS Assay for Inhibitors of BAZ2B | AlphaScreen BAZ2B-H3K14Ac peptide displacement | Potency, µM (doses to about 114 µM), inactives show top-dose activity change, negative = inhibition, hits mostly inhibitors | Bromodomain adjacent to zinc finger domain protein 2B (Homo sapiens), Q9UIF8 | actives 4.4% (n = 360,000); note: % is set by controls: 0 for no effect and ±100 for the full control effect; nearly all actives have a fitted effect of over 60% in size
#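 In this displacement format the biotinylated H3(5-23) peptide acetylated at Lys14 serves as ligand at 50 nM, with BAZ2B at 50 nM in PBS pH 7.4 containing 0.01% Tween-20. Donor and acceptor beads are 10 ug/mL final.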
# VDR inh – Inhibitors of the vitamin D receptor (VDR): qHTS. Potency, µM, for the others: max response, negative = inhibition, most hits filed as inhibitors. actives 0.93% (n = 400,000). Vitamin D3 receptor (Homo sapiens), P11473. AID 504847, 2011. VDR-SRC2-3 peptide fluorescence polarization, 2 h; note: % is set by controls: 0 for no effect and ±100 for the full control effect
#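 Signal is fluorescence polarization, reporting how far test compounds block the interaction of VDR with the SRC2-3 coregulator peptide after a 2 h room-temperature incubation.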
# G9a block – qHTS Assay for Inhibitors of Histone Lysine Methyltransferase G9a | actives 8.8% (n = 350,000) | G9a H3K9 monomethylation, AlphaScreen, 2 h | AID 504332, 2011 | Potency, µM (top dose mostly 102 µM), for inactives: top-dose activity, negative = inhibition, most hits filed as inhibitors; note: % is set by controls: 0 for no effect and ±100 for the full control effect; nearly all actives have a fitted effect of over 75% in size
#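 AlphaScreen detection with an anti-monomethyl H3K9 antibody quantified product after a 2 h room-temperature reaction containing 500 nM biotinylated H3K9 peptide, 20 µM SAM and 20 nM enzyme, which had been preincubated 15 min with compound.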
# Starred values were filed as active, the others as inactive; ? = inconclusive; nt = no result given; ! = repeats disagree; [ ] = remark or other dose. Hits are enriched below; roughly 11% of the tested compounds scored in any of these assays. Calls come from the whole dose curve; as a rule, active = well fitted curve in the direction sought with a large enough effect; inconclusive = small, poorly fitted or top-dose-only effect, or another doubt; inactive = no such curve, though single readings can be large; an effect the other way counts as inactive or inconclusive. Potency is the fitted concentration of half-maximal effect.
SMILES,JMJD2A Tudor,PLK1 PBD inh,HP1b binding inh,BAZ2B inh,VDR inh,G9a block
CC(=O)c1cccc(NC(=O)c2sc3nc4n(c(=O)c3c2C)CCCC4)c1,?,24µM*,16%,-38%,-22%,-9%
O=C(NCCc1ccccc1)c1ccc2c(c1)nc1n2CCOC1,-6%,nt,13%[57 µM],3%,20%,-1%[59 µM]
CC1CCCC/C1=N\NC(=S)Nc1cccnc1 (stereo not drawn),?,-16%,?,?,5%,3.2µM*
N#CC1=C(N)n2c(s/c(=C\c3ccco3)c2=O)=C(C#N)C1c1ccco1 (stereo not drawn),56µM*,?,79µM*,?,-2%,?
CN1CCN(C2=Cc3ccc(Cl)cc3Sc3ccc(F)cc32)CC1,56µM*,-9%,-32%,50µM*,13%,?
O=C1ON=C(c2cccc([N+](=O)[O-])c2)/C1=C/c1ccc(O)cc1,-3%[11.4 µM],1.5µM*,-14%,?,?,22µM*
CCC1CCCCN1C(=O)CCCOc1ccccc1 (stereo not drawn),14µM*,3.4µM*,7%,0%,?,11%
Nc1ncc(Br)cc1S(=O)(=O)NCCC(=O)NC1CCCCC1,?,27µM*,10%,-22%,-25%,-21%
O=C(/C=C/c1ccco1)Nc1ccccc1C(=O)O,?,?,-6%,-33%,-14%,14µM*
Nn1cnn(Cc2ccccc2)c1=S,-10%,24µM*,-25%,12%,-13%,?
C[C@@H]1CN([C@@H](C)CO)C(=O)CCCn2nncc2CO[C@H]1CN(C)Cc1ccccc1,nt,0%,nt,nt,nt,nt
CCOc1ccc(C(=O)NCCSc2c(C)[nH]c3ccccc23)cc1OCC,-32%,nt,21%,-26%,5%,-8%[59 µM]
O=C(O)C1CCCC[C@H]1C(=O)Nc1ncc([N+](=O)[O-])s1 (stereo partly drawn),-17%,-20%,25%,-19%,-13%,-35%[12.7 µM]
CCCC1Nc2ccc(C(=O)O)cc2C2C=CCC12 (stereo not drawn),56µM*,?,-17%,45µM*,-37%,?
Cc1ccc(/C=N/n2c(COc3ccccc3)n[nH]c2=S)cc1,?,21µM*,7%,-12%,-4%,8.9µM*
CCOc1ccc(CCNC(=O)CN(C)S(=O)(=O)c2cccs2)cc1OCC,6%,-2%,9%,7%,-15%,-51%
Cc1cccc(-n2cc(-c3ccccc3)c3c(N4CCC(C)CC4)ncnc32)c1,-34%,nt,41%,-26%,11%,-36%[59 µM]
Cc1cccc(CNC(=O)c2ccc(Cn3c(SCc4ccccc4)nc4cccnc43)cc2)c1,-16%,nt,50%,3%,23%,-21%[59 µM]
CN1CCN(c2ccccc2NC(=O)COc2ccc(Br)cc2)CC1,-25%,-2%,5%,-4%,11%,-16%
Cc1ccc2c(Cl)cc(Cl)c(OCC(=O)Nc3cc(S(=O)(=O)N(C)C)ccc3C)c2n1,-22%,2%,52%,2%,-3%,71µM*
COc1ccc(N2CCN(c3oc(-c4ccco4)nc3C#N)CC2)cc1,32µM*,-3%,?,nt,-10%,25µM*
C[C@@H](Oc1ccc(Oc2cnc3ccc(Cl)cc3n2)cc1)C(=O)O,nt,nt,nt,nt,nt,0%[12.7 µM]
Cc1ccc(Sc2ncccc2C(=O)NCc2cc([N+](=O)[O-])ccc2O)c(C)c1,-35%,-8%,16%,35µM*,13%,nt
Cc1ccc(C2CC(C(F)F)n3ncc(C(=O)Nc4cnn(Cc5ccccc5C)c4)c3N2)cc1 (stereo not drawn),-23%,3%,1%,8%,0%,45µM*
O=S(=O)(c1ccc(=S)[nH]c1)N1CCOCC1,11µM*,7.5µM*,-19%,-5%,-21%,?
SMILES,JMJD2A Tudor,PLK1 PBD inh,HP1b binding inh,BAZ2B inh,VDR inh,G9a block
O=[N+]([O-])c1cccc(-c2n[nH]c(=S)n2-c2ccccc2)c1,22µM*,-14%,1%,-5%,2%,2.2µM*
Cc1ccc(-c2csc(=Nc3ccccc3)n2Cc2ccc3c(c2)OCO3)cc1C,?,nt,-7%,100µM*,-10%,14µM*
CCOC(=O)C1=C(C(C)=O)C(c2cccnc2)C(C#N)=C(N)O1 (stereo not drawn),?,-7%,17%,-7%,-11%,-4%[12.7 µM]
CCOC(=O)C1CCN(C(=O)CSc2nnc(-c3ccco3)n2-c2ccccc2)CC1,-16%,-11%,27%,-5%,-2%,45µM*
OC1(c2cccc(C(F)(F)F)c2)CCNCC1,4%,0%,36%,0%,-9%,-5%[12.7 µM]
c1ccc(NCc2cccnc2)cc1,-20%,-6%,18%,-7%,-2%,45µM*
Cc1cccc(C)c1N(C(=O)c1ccco1)C(C(=O)NC1CCCC1)c1ccncc1 (stereo not drawn),-1%,-5%,48%,4%,13%,0%
CCOC(=O)N1CCN(C(=S)NC(=O)c2cc(Br)ccc2Cl)CC1,-12%,-9%,7%,-15%,16%,?
COc1cccc(CC(=O)OCC(=O)NCC(=O)Nc2cccc(C)c2C)c1,-6%,-11%,20%,12%,7%,7%
COc1ccc(NC(=O)C(OC)c2ccccc2)cc1Cl (stereo not drawn),7%,-1%,35%,12%,?,-11%[59 µM]
Cc1ccccc1N=Cc1cc2c(cc1[N+](=O)[O-])OCO2,?,-13%,-28%,?,3%,45µM*
CC(C)CC(CSc1ccc(Br)cc1)N1CCN(C)CCC1=O (stereo not drawn),-19%,nt,33%,nt,-21%,nt
CC1CCCN(C(=O)COC(=O)c2cccc(NS(=O)(=O)c3ccccc3)c2)C1 (stereo not drawn),1%,-3%,17%,8%,-6%,-2%
CN(C)CCCCOc1ccc(F)cc1,0.89µM*,?,?,79µM*,1%,8.9µM*
O=C1c2ccccc2C(O)(c2ccccc2)N1CCc1ccccc1 (stereo not drawn),-7%,1%,41%,0%,-10%,26%

# Compound activity (PubChem BioAssay)
